# Shiga inhibitor: A qHTS for Small Molecule Inhibitors of Shiga Toxin. Vero cells, Shiga toxin protein synthesis inhibition reporter. inhibition, % at 38.7 µM. 290,000 compounds, 9.2% hits; in the data active = inhibition mostly above about 28%, no sharp cut-off; inactive = mostly below about 43%; also: 0% is about no effect
# Pf growth 48h: Primary qHTS for delayed death inhibitors of the malarial parasite plastid, 48 hour incubation | 310,000 compounds, 5.9% hits | Potency, µM (series often up to 28.7 µM), for inactives: top-dose activity change, negative = inhibition, actives largely listed as inhibitors | P. falciparum luciferase growth in erythrocytes, 48 h; active = well fitted inhibition curve with a large enough effect; inconclusive = small, poorly fitted or top-dose-only effect, or another doubt; inactive = no such curve, though single readings can be large or run the other way; also: potency is read from the fitted curve at half-maximal effect; % is scaled to controls: 0 for no effect and ±100 for the full control effect
#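 Luminescence readout; reporter = integrated firefly luciferase in P. falciparum. RBC culture at 2% hematocrit, 0.1% parasitemia final, 37 C/5% CO2; decreased signal taken as growth inhibition.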
# SARS PLpro yeast: qHTS of Yeast-based Assay for SARS-CoV PLP; Potency, µM (top dose mostly 32.9 µM), inactives show at the highest dose activity, positive = growth rescue, hits mostly activators; S. cerevisiae expressing SARS-CoV PLpro, growth rescue; 330,000 compounds, 0.19% hits; also: potency is read from the fitted curve at half-maximal effect; 0% is about no effect; nearly all actives have a fitted effect of over 55% in size
# NS1 inh: qHTS Assay for Inhibitors of Influenza NS1 Protein Function. 270,000 compounds, 0.4% hits. Potency, µM (doses to about 46.1 µM), for the others: at the top dose activity, positive = more growth; also: potency is read from the fitted curve at half-maximal effect; actives are rising curves; nearly all actives have a fitted effect of over 50% in size
#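 In this qHTS, NS1 from influenza A is expressed in budding yeast, where it slows growth. Cells are switched from glucose to 2% galactose medium (pH 6.0, -URA), treated with compound, and growth recovery is read at OD600.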
# Pf growth 96h: Primary qHTS for delayed death inhibitors of the malarial parasite plastid, 96 hour incubation; P. falciparum luciferase reporter growth, 96 h; Potency, µM (doses to about 28.7 µM), inactives show at the top dose activity change, negative = inhibition, actives largely listed as inhibitors; 320,000 compounds, 6.9% hits; active = well fitted inhibition curve with a large enough effect; inconclusive = small, poorly fitted or top-dose-only effect, or another doubt; inactive = no such curve, though single readings can be large or run the other way; also: potency is read from the fitted curve at half-maximal effect; % is scaled to controls: 0 for no effect and ±100 for the full control effect
#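 Two parasite generations (96 h, 37 C, 5% CO2) of compound exposure in infected erythrocytes (0.05% parasitemia, 2% hematocrit). Luciferase-reporter P. falciparum; decreased luminescence indicates inhibited growth, aimed at apicoplast-acting delayed death.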
# CHX counter: Cycloheximide Counterscreen for Small Molecule Inhibitors of Shiga Toxin; max response, %; cell reporter, cycloheximide protein synthesis inhibition counterscreen; 300,000 compounds, 12% hits; in the data active = max response mostly above about 13%, no sharp cut-off; inactive = mostly below about 14%; also: read at 38.3 µM for the half of the compounds with a filed dose; 0% is about no effect
# Numbers without * were called inactive; ? = inconclusive; . = not tested or not shown; [ ] = dose if it differs, or a comment. Sampled rows, rich in hits. Any-hit rate of the full collection: about 21%. Unless noted, calls follow the shape of the full dose curve.
SMILES,Shiga inhibitor,Pf growth 48h,SARS PLpro yeast,NS1 inh,Pf growth 96h,CHX counter
O=C1CC(O)(C(F)F)Oc2ccc3ccccc3c21 (stereo not given),11,27%,-7%,-64%,19%,9
CCCCCn1nc(C)c(/C=N/NC(=O)c2ccoc2C)c1C,68*,37%,-12%,-10%,-28%,40*
Cc1ccc(C(=O)N/N=C/c2cn(Cc3ccccc3)c3ccccc23)cn1,31,4%,0%,-2%,42%,20*
CCc1ccc(-c2cn3c(n2)SCC3)cc1,68*,253%,-2%,2%,37%,47*
O=[N+]([O-])c1cc(/C=N/Nc2nc3ccccc3[nH]2)c(O)cc1O,104*,2.1µM*,16µM*,?,0%,43*
COc1ccc(NC(=O)/C=C/C(=O)O)cc1Cl,5,4%,-22%,8%,37%,-5
O=C(Cc1ccccc1)N/N=C/c1ccc(S(=O)(=O)O)o1,-2,5%,1%,3%,23%,-2
CC(C)(CNC(=O)CO/N=C1/C=C2CCC3C(C(O)C[C@@]4(C)C3CC[C@]4(O)C(=O)CO)[C@@]2(C)CC1)C(O)C(=O)O (stereo not given in full),4,?,1%,4%,?,-3
O=C(N/N=C/c1cccc(O)c1)NC1CCCCC1,89*,4%,1%,.,0%,30
CCOc1cc(C(=O)NC(=S)Nc2ccc(Cl)c(C(=O)O)c2)cc(OCC)c1OCC,-11,-14%,1%,20%,10%,-3
COc1cc(NC(=O)Cc2ccc(S(=O)(=O)N3CCOCC3)s2)c(OC)cc1Cl,.,?,-3%,.,8.3µM*,.
CCC(C)NCC(=O)Nc1ccc(-c2nc3cc(NC(=O)CNC(C)CC)ccc3o2)cc1 (stereo not given),19,?,-3%,-3%,-14%,-4
CC(=O)Nc1ccc(S(=O)(=O)N2CCN(Cc3cccnc3)CC2)cc1,-4,8%,1%,1%,.,-3
NC(N)=NS(=O)(=O)c1ccc(N/C=C/C(=O)c2ccc(Cl)c(Cl)c2)cc1,-10,?,0%,3%,-25%,2
CC(C)CC1c2[nH]c3ccccc3c2CCN1C(=O)C1CCOCC1 (stereo not given),6,4.7µM*,-1%,-5%,4%,-3
O=c1[nH]c(C2CCCN(S(=O)(=O)c3ccc(F)cc3)C2)nc2c1nnn2Cc1ccccc1 (stereo not given),-13,13µM*,-3%,-28%,13%[5.75 µM],-1
Cc1nc(N2CCN(c3ccccn3)CC2)c2c(C)c(C(=O)Nc3c(C)cc(Br)cc3C)sc2n1,4,1.9µM*,4%,9%,-23%,1
Cc1cc(C)c(S(=O)(=O)C(C)C)c(=O)[nH]1,11,?,-2%,.,36%,-1
COc1ccc2nc(/C(C#N)=C\c3ccc(C(=O)O)cc3)[nH]c2c1,-5,27%,-4%,.,12%,-1
COc1ccc(C2=NOC(Cn3nc(C(=O)NCc4ccco4)cc3-c3ccccc3)C2)cc1 (stereo not given),.,13µM*,-23%,.,10µM*,.
CCN(CC)CCOC(=O)c1cccc2c1-c1ccccc1C2O (stereo not given),-6,4%,1%,-1%,?,-1
ONC(=Nc1ccccc1)c1ccc(Cl)cc1,-4,15%,-11%,-15%,66%,13
Cc1[nH]c2ccccc2c1C(=O)C(C)OC(=O)c1ccc(NC(=O)CC#N)cc1 (stereo not given),.,3.7µM*,-1%,.,3.3µM*,.
O=C(O)c1cccc(-n2cccc2/C=C/[N+](=O)[O-])c1,-8,21%,3%,-8%,4%,12
O=C(NCC1CC1)Nc1ccc(Cl)cc1,70*,34%,-4%,-3%,65%,32*
CCN(CC)C(=O)Oc1c(Cl)cc(Cl)c2cccnc12,1,-7%,0%,-2%,24%,-3
CCOc1cccc(/C=N/NC(=O)c2cccnc2)c1O,33,?,0%,-17%,?,21*

# Compound activity from PubChem BioAssay.
